# Inconclusive results are not listed. The source made the active and inactive calls. Calls come from the whole dose curve; as a rule, active = well fitted inhibition curve with a large enough effect; inconclusive = small, poorly fitted or top-dose-only effect; inactive = flat fitted curve, though single readings scatter.
# Target: Calcium and integrin-binding protein 1 (Homo sapiens) (UniProt Q99828)
# Test: Primary qHTS for Identification of Calcium Integrin Binding Protein 1 (CIB1) Competitor (AID 1508620); note: top concentration of the series differs between compounds
# Settings: CIB1-GST / FITC-alphaIIb peptide fluorescence polarization; series mostly up to 114 µM; activity change, negative = inhibition: at the top concentration
# How it was run: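 Fluorescence polarization competition: GST-tagged CIB1 (1 uM final) preincubated with compound 15 min at room temperature, then FITC-labelled alphaIIb peptide (100 nM final) added. After 15 min at room temperature, polarization read at Ex 480/Em 540.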
# % is set by controls: 0 for no effect and ±100 for the full control effect.
# Chain of Calcium and integrin-binding protein 1 (Homo sapiens) (Q99828 whole entry, looked up): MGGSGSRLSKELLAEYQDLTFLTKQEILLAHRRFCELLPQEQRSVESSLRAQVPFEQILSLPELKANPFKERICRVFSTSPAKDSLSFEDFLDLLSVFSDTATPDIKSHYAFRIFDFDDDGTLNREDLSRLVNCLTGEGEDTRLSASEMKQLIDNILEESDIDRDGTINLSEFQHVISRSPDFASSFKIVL
SMILES,"activity change, negative = inhibition",Potency
O=C(Nc1ccc(-c2nc3ccccc3[nH]2)cc1)c1ccc2n[nH]nc2c1,4.23% (inactive),
Cc1ccccc1C(=O)N1CCc2cc(-c3nc(NC(=O)c4ccc5c(c4)OCO5)sc3C)ccc21,0.109% (inactive),
Cc1cccc(C(=O)NCC(=O)OC(C(=O)Nc2cc(C(F)(F)F)ccc2Cl)c2ccccc2)c1 (stereo not given),1.26% (inactive),
Cc1cc2c(s1)c1cnn(Cc3ccc(-n4cncn4)cc3)c(=O)c1n2C,1.36% (inactive),
CC(C)(C)OC(=O)N1CCN(c2ccc(NCc3ccc(-c4cc(C(F)(F)F)cc(C(F)(F)F)c4)o3)cc2)CC1,4.47% (inactive),
c1ccc(CNCc2nnc(-c3cc4ccccc4[nH]3)s2)cc1,3.19% (inactive),
CCCCN1C(=O)c2ccccc2NC1c1ccc(OC)c(COc2c(C)cc(NC(C)=O)cc2C)c1 (stereo not given),1.72% (inactive),
CC(C)(C)C(=O)N1CCN(c2cccc(Nc3nn4c(=O)c5ccccc5nc4s3)c2)CC1,-10.6% (inactive),
COc1ccc(-c2nc3cccc(OC)c3c(=O)n2Cc2ccccc2)cc1COc1ccc(NC(C)=O)cc1,-10.5% (inactive),
Cc1cn([C@H]2C[C@H](N[S+](=O)([O-])Cc3ccccc3)[C@@H](CO)O2)c(=O)[nH]c1=O,2.77% (inactive),
CCOc1ccc(NC(=O)NCC2CCCN2c2ccc(OC)cc2)cc1 (stereo not given),,inactive
Cc1ccc(NS(=O)(=O)c2cc3c(cc2F)NC(=O)CC3)cc1C,-0.372% (inactive),
Cc1ccc(OCCn2c(CCNC(=O)c3cc([N+](=O)[O-])ccc3[N+](=O)[O-])nc3ccccc32)cc1,3.6% (inactive),
Cc1ccnc(NC(=S)NC2CCCN(c3cccc(C(F)(F)F)c3)C2)c1 (stereo not given),2.44% (inactive),
Nc1ccc(-c2ccc(NC(=O)c3cccs3)cn2)cc1,1.3% (inactive),
O=C(Nc1cc(F)cc(F)c1)Nc1nnc(-c2ccncc2)s1,8.45% (inactive),
Cc1cc(C)nc(NC(=S)N2CCN(c3ccc4cn(C)nc4c3)CC2)c1,-2.21% (inactive),
N#Cc1ccc(-c2ccc(=O)n(CC(=O)NCCc3ccccc3)n2)cc1,-1.74% (inactive),
Oc1cc(NCc2ccc(F)cc2)cc2cccnc12,1.19% (inactive),
Cc1cccc(CNc2ccnc(-c3ccc(F)cc3F)n2)c1,-1.52% (inactive),

SMILES,"activity change, negative = inhibition",Potency
CCOc1ccc(-c2csc(N3CCC(C(N)=O)CC3)n2)cc1,3.14% (inactive),
N#Cc1ccc(-c2ccc(CNc3ccc(N4CCC(C(F)(F)F)CC4)cc3)o2)cc1,-4.07% (inactive),
CC(=O)NC(c1cc(Cl)c2cccnc2c1O)C1CC1 (stereo not given),-18.6% (inactive),
CC(C)(C#CCSc1nnc(-c2cccc3ccccc23)o1)OC(=O)c1ccc(F)cc1,4.6% (inactive),
N#Cc1nc(-c2cccc3ccccc23)oc1NC1CNC1,-4.65% (inactive),
Cc1noc(C)c1-c1ccc2ncnc(NCc3ccc(F)cc3)c2c1,1.07% (inactive),
COC(=O)Nc1sc2c(c1C(N)=O)CCCC2,-1.29% (inactive),
O=C(OCC#CCSc1nnc(-c2ccc3ccccc3c2)o1)c1ccc(F)c(F)c1,1.42% (inactive),
Cc1ccc(-c2ccc(=O)n(CCN)n2)cc1,0.435% (inactive),
COc1cc(F)c(S(=O)(=O)N2CCCN(S(=O)(=O)c3cccc(NC(C)=O)c3)CC2)c(F)c1,-3.02% (inactive),
NC(=O)c1ccccc1C[C@H](C(=O)O)N1C(=O)c2ccc(C(=O)O)cc2C1=O,0.11% (inactive),
Cc1ccccc1NS(=O)(=O)c1ccc2c(c1)CCC(=O)N2,-2.17% (inactive),
Cc1cc(C)nc(NC(=S)N2CCN(c3ccc(Cl)nn3)CC2)c1,0.476% (inactive),
COc1ccc(S(=O)(=O)N2CCN(C(=O)C3COc4ccccc4O3)CC2)cc1 (stereo not given),3.19% (inactive),
Cc1cc2c(s1)c1cnn(Cc3cc(F)c(Cl)cc3Cl)c(=O)c1n2C,-2.19% (inactive),
O=C(NCc1nnc(-c2cc3ccccc3[nH]2)s1)c1ccccc1,0.109% (inactive),
N#Cc1nc(Nc2ccc(F)cc2)nc(NC2CCCC2)n1,-1.93% (inactive),
N#Cc1nc(Nc2ccc(C(F)(F)F)cc2)nc(NC2CCCC2)n1,-0.681% (inactive),
CC(=O)c1ccc(N2CCN(S(=O)(=O)c3ccc4c(c3)CCCN4C(C)=O)CC2)cc1,7.12% (inactive),
O=C(CCC#CCSc1nnc(-c2cccc3ccccc23)o1)c1ccccc1,3.05% (inactive),
